The campaign covered roughly 39,000 compounds. About 3,300 (8.5%) were called active. The sample holds actives, similar compounds and a random draw of the others, so the mix is not that of the screen.
test system: HepG2; test: cytotoxicity call (relative viability < 0.9); conditions: 10 µM

Row | SMILES | cytotoxicity call
1 | CC(C)N1C[C@H](CN(C)Cc2ccc(Oc3ccccc3)cc2)Oc2c(NC(=O)c3ccncc3)cccc2C1=O | inactive
2 | COc1ccc(S(=O)(=O)N(C)C[C@@H]2Oc3c(NC(=O)Nc4cccc5ccccc45)cccc3C(=O)N([C@@H](C)CO)C[C@@H]2C)cc1 | inactive
3 | C[C@@H]1CN([C@H](C)CO)C(=O)Cc2cc(NC(=O)Cn3cnnn3)ccc2O[C@H]1CN(C)Cc1ccccc1 | inactive
4 | CC(O)C(=O)[O-].[NH4+] (stereo not given) | inactive
5 | CO[C@H]1CN(C)C(=O)c2ccc(NS(=O)(=O)c3cn(C)cn3)cc2OC[C@H](C)N(Cc2cccc(F)c2)C[C@H]1C | inactive
6 | Cc1cc(C(=O)Nc2cccc3c2O[C@@H](CN(C)S(=O)(=O)c2ccc(Cl)cc2)[C@@H](C)CN([C@@H](C)CO)C3=O)n(C)n1 | inactive
7 | C[C@@H]1CN([C@H](C)CO)C(=O)c2cc(NS(=O)(=O)c3cn(C)cn3)ccc2O[C@H]1CN(C)Cc1ccc(C(=O)O)cc1 | inactive
8 | Cc1ccc(S(=O)(=O)Nc2ccc3c(c2)C(=O)N([C@H](C)CO)C[C@@H](C)[C@H](CN(C)S(=O)(=O)c2ccc(C)cc2)OCCCC[C@@H](C)O3)cc1 | inactive
9 | CN(C)CCCN1c2ccccc2Sc2ccccc21.Cl | active
10 | C=C(NC(=O)C(=C)NC(=O)c1csc(C2=N[C@@H]3c4csc(n4)[C@@H]4NC(=O)c5csc(n5)[C@H](C(C)(O)[C@@H](C)O)NC(=O)[C@H]5CSC(=N5)/C(=C/C)NC(=O)[C@H]([C@@H](C)O)NC(=O)c5csc(n5)[C@]3(CC2)NC(=O)[C@@H](C)NC(=O)C(=C)NC(=O)[C@@H](C)NC(=O)[C@@H]([C@H](C)CC)N[C@H]2C=Cc3c([C@@H](C)O)cc(nc3[C@@H]2O)C(=O)O[C@H]4C)n1)C(N)=O (stereo not given in full) | inactive
11 | COc1cccc(S(=O)(=O)Nc2ccc3c(c2)[C@H]2C[C@H](CC(=O)N4CCCCC4)O[C@@H](CO)[C@H]2O3)c1 | inactive
12 | C[C@@H]1CCCCO[C@@H](CN(C)Cc2ccncc2)[C@@H](C)CN([C@@H](C)CO)C(=O)c2cc(NC(=O)CCC(F)(F)F)ccc2O1 | inactive
13 | C[C@@H]1CN([C@H](C)CO)C(=O)c2cccc(NS(=O)(=O)c3ccc(Cl)cc3)c2O[C@H]1CN(C)Cc1ccc(Cl)c(Cl)c1 | inactive
14 | C[C@@H]1CCCCO[C@@H](CN(C)C(=O)Nc2ccccc2)[C@H](C)CN([C@@H](C)CO)C(=O)c2cc(NC(=O)Cc3ccccc3)ccc2O1 | inactive
15 | COc1ccccc1S(=O)(=O)N[C@H]1C=C[C@H](CC(=O)N2CCN(C)CC2)O[C@H]1CO | inactive
16 | C[C@H]1CN([C@@H](C)CO)C(=O)Cc2cc(NC(=O)Nc3ccc(F)cc3)ccc2O[C@@H]1CN(C)Cc1ccc(C(F)(F)F)cc1 | inactive
17 | COc1cc(-c2coc3cc(OC4OC(CO)C(O)C(O)C4O)c(OC)c(O)c3c2=O)cc(O)c1OC (stereo not given) | active
18 | C[C@@H]1CCCCO[C@H](CN(C)Cc2ccc(C(F)(F)F)cc2)[C@@H](C)CN([C@H](C)CO)C(=O)c2cc(NS(=O)(=O)c3cn(C)cn3)ccc2O1 | inactive
19 | C[C@H]1CN([C@@H](C)CO)C(=O)Cc2cc(NC(=O)Nc3ccc(C(F)(F)F)cc3)ccc2O[C@@H]1CN(C)Cc1ccccc1 | inactive
20 | C[C@@H]1CN([C@H](C)CO)C(=O)c2cc(C#CCc3ccccc3)cnc2O[C@@H]1CN(C)C(=O)C1CCOCC1 | inactive

Row | SMILES | cytotoxicity call
21 | COc1ccc(CNC(=O)C[C@@H]2C[C@@H]3c4cc(NC(=O)NC5CCCC5)ccc4O[C@@H]3[C@@H](CO)O2)cc1 | inactive
22 | S=C1NCN(C2CCCC2)CN1 | inactive
23 | COCCN1CCCn2c(nc(CNS(C)(=O)=O)cc2=O)C1 | inactive
24 | Cc1ccc(S(=O)(=O)Nc2ccc3c(c2)C(=O)N([C@H](C)CO)C[C@@H](C)[C@@H](CN(C)CC2CCCCC2)OCCCC[C@H](C)O3)cc1 | active
25 | C[C@@H]1CN([C@H](C)CO)C(=O)CCCn2nncc2CO[C@H]1CN(C)S(=O)(=O)c1ccccc1C#N | inactive
26 | COc1ccc(S(=O)(=O)Nc2ccc3c(c2)C(=O)N([C@@H](C)CO)C[C@@H](C)[C@H](CN(C)Cc2ccc(Oc4ccccc4)cc2)O3)cc1 | active
27 | CC(C)NC(=O)Nc1ccc2c(c1)C(=O)N([C@@H](C)CO)C[C@@H](C)[C@@H](CN(C)Cc1ccccc1)OCCCC[C@@H](C)O2 | inactive
28 | C[C@@H]1CCCCO[C@H](CN(C)C(=O)NC2CCCCC2)[C@H](C)CN([C@H](C)CO)C(=O)c2cc(NS(=O)(=O)c3ccc(Cl)cc3)ccc2O1 | active
29 | C[C@@H]1CN([C@@H](C)CO)C(=O)c2cc(NC(=O)Cc3ccccc3)ccc2O[C@@H]1CN(C)C(=O)Nc1cccc2ccccc12 | inactive
30 | COc1cccc(NC(=O)N(C)C[C@@H]2Oc3ncc(C#Cc4cccnc4)cc3C(=O)N([C@H](C)CO)C[C@@H]2C)c1 | inactive
31 | CC(C)NC(=O)N(C)C[C@H]1Oc2ccc(NS(=O)(=O)c3ccc(F)cc3)cc2CC(=O)N([C@@H](C)CO)C[C@@H]1C | inactive
32 | O=c1[nH]ccn(-c2ccccc2)c1=O | active
33 | COc1ccc(CN(C)C[C@H]2OCCCC[C@H](C)Oc3ccc(NS(=O)(=O)c4ccc(Cl)cc4)cc3C(=O)N([C@@H](C)CO)C[C@H]2C)cc1 | inactive
34 | N[C@@H](Cc1ccc(F)cc1)C(=O)O | inactive
35 | C[C@@H]1CCCCO[C@H](CN(C)S(=O)(=O)c2ccc(Cl)cc2)[C@@H](C)CN([C@H](C)CO)C(=O)c2cc(NS(=O)(=O)c3ccccc3)ccc2O1 | inactive
36 | CC(C)(C)S(=O)N1Cc2cc(C(=O)N3CCN(Cc4ccccc4)CC3)nc(-c3cccc(C#CCC4CCCC4)c3)c2[C@H]1CCO (stereo not given in full) | active
37 | O=C(C[C@H]1CC[C@H]2[C@@H](COC[C@H](O)CN2S(=O)(=O)c2cccc(Cl)c2)O1)NCCCN1CCOCC1 | inactive
38 | COc1ccc(C#Cc2ccc3c(c2)[C@]2(C(=O)N3)[C@H](C(=O)N3CCCCCCC3)[C@H]3C(=O)O[C@H](c4ccccc4)[C@H](c4ccccc4)N3[C@@H]2c2ccc(O)cc2)cc1 | active
39 | C[C@H]1CN([C@@H](C)CO)S(=O)(=O)c2ccc(C#CCN(C)C)cc2O[C@H]1CN(C)S(=O)(=O)c1cccc(F)c1 | inactive
40 | Cc1ccc(S(=O)(=O)Nc2ccc3c(c2)C(=O)N([C@H](C)CO)C[C@@H](C)[C@H](CN(C)Cc2ccc(Cl)c(Cl)c2)O3)cc1 | inactive

Row | SMILES | cytotoxicity call
41 | C[C@@H]1CN([C@@H](C)CO)C(=O)c2cc(NS(=O)(=O)c3ccc(Cl)cc3)ccc2O[C@@H]1CN(C)Cc1ccc(Cl)c(Cl)c1 | active
42 | CC(C)NC(=O)N(C)C[C@H]1Oc2ccc(NS(=O)(=O)c3ccccc3)cc2CC(=O)N([C@@H](C)CO)C[C@H]1C | inactive
43 | CC(C)NC(=O)Nc1ccc2c(c1)C(=O)N([C@@H](C)CO)C[C@@H](C)[C@@H](CN(C)C(=O)Nc1ccc(C(F)(F)F)cc1)OCCCC[C@H](C)O2 | inactive
44 | C[C@H](CO)N1C[C@H](C)[C@H](CN(C)Cc2ccc(C(=O)O)cc2)Oc2ccc(NS(=O)(=O)c3cn(C)cn3)cc2CC1=O | inactive
45 | C[C@H](CO)N1C[C@H](C)[C@H](CN(C)S(=O)(=O)c2cccs2)OCCCC[C@H](C)Oc2ccc(NC(=O)NC3CCCCC3)cc2C1=O | inactive
46 | O=C(CCCCCCC(=O)Nc1ccc([C@H]2O[C@@H](CSc3ccncc3)C[C@@H](c3ccccc3)O2)cc1)NO | inactive
47 | CCCCCCCCCCCCCCCC[N+](C)(C)C | active
48 | C[C@@H]1CN([C@H](C)CO)C(=O)c2cccc(NC(=O)c3ccncc3)c2O[C@H]1CN(C)S(=O)(=O)c1ccc(F)cc1 | inactive
49 | C[C@H](CO)N1C[C@H](C)[C@H](CN(C)Cc2ccc(Oc3ccccc3)cc2)Oc2ccc(NC(=O)Nc3ccccc3)cc2CC1=O | inactive
50 | CC(C)NC(=O)Nc1ccc2c(c1)CC(=O)N([C@@H](C)CO)C[C@@H](C)[C@@H](CN(C)C(=O)Nc1ccc3c(c1)OCO3)O2 | inactive
51 | COc1ccc(S(=O)(=O)N(C)C[C@@H]2Oc3ccc(N(C)C)cc3C(=O)N([C@@H](C)CO)C[C@H]2C)cc1 | active
52 | C[C@H](CO)N1C[C@H](C)[C@@H](CN(C)Cc2ccc(C(F)(F)F)cc2)OCCCC[C@H](C)Oc2ccc(NC(=O)Nc3cccc4ccccc34)cc2C1=O | active
53 | COc1ccc(S(=O)(=O)N(C)C[C@H]2Oc3ccc(N(C)C)cc3CC(=O)N([C@@H](C)CO)C[C@H]2C)cc1 | inactive
54 | Oc1ccc(O)cc1 | active
55 | C[C@H]1CN([C@@H](C)CO)C(=O)c2cc(NC(=O)CCCN(C)C)ccc2O[C@@H]1CN(C)C(=O)Nc1ccc2c(c1)OCO2 | inactive
56 | CO[C@H]1O[C@H](CO)[C@@H](OC(=O)Nc2ccccc2-c2ccccc2)[C@H](OC(=O)Nc2ccccc2-c2ccccc2)[C@@H]1OC(=O)Nc1ccccc1-c1ccccc1 | inactive
57 | O=C(C[C@@H]1CC[C@H]2[C@@H](COC[C@@H](O)CN2S(=O)(=O)c2cccc(F)c2)O1)NCc1ccncn1 | inactive
58 | C[C@@H]1CCCCO[C@H](CN(C)S(=O)(=O)c2ccccc2)[C@H](C)CN([C@H](C)CO)C(=O)c2cc(NS(C)(=O)=O)ccc2O1 | inactive
59 | C=c1cc(C)ccc1=C1NN=C(NC(=O)CC)O1 | inactive
60 | C[C@H]1CN([C@@H](C)CO)C(=O)Cc2cc(NS(=O)(=O)c3ccc(F)cc3)ccc2O[C@@H]1CN(C)Cc1ccc(Oc2ccccc2)cc1 | inactive

Source: the antibiotic and cytotoxicity screens of Wong et al. (2023)
